KB-3-1 tox – KB-3-1 parental cell cytotoxicity; KB-3-1 viability, CellTiter-Glo ATP luminescence, 72 h; Potency, µM (series often up to 46.1 µM), most hits filed as cytotoxic; 400,000 compounds, 1.4% hits; AID 1347075; note: % is set by controls: 0 for no effect and ±100 for the full control effect; nearly all actives have a fitted effect of over 60% in size
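Multi-concentration cytotoxicity screen in KB-3-1 cells grown in DMEM lacking phenol red with 10% FBS. After 72 h at 37 °C with compound, ATP-dependent luminescence was recorded.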
SW480 rerep – DNA re-replication induction in SW480 cells | SW480 DNA re-replication, Hoechst DNA content imaging, 48 h | Potency, µM (doses to about 46.1 µM), for inactives: at the top dose re-replication activation, most hits filed as activators | 340,000 compounds, 1.8% hits | AID 624297; note: % of control where 0% means no effect; nearly all actives have a fitted effect of over 55% in size
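Quantitative HTS format with DMSO vehicle controls; 48 hr drug incubation at 37 C, then 40 min Hoechst staining and scanning imager measurement at 405 nm excitation.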
KB-V1 MDR tox – kills drug-selected multidrug resistant KB-V1 cells | KB-V1 MDR cells viability, CellTiter-Glo, 72 h | Potency, µM (series often up to 46.1 µM), usual class: cytotoxic | 400,000 compounds, 3.4% hits; note: % is set by controls: 0 for no effect and ±100 for the full control effect; nearly all actives have a fitted effect of over 60% in size
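Readout: CellTiter-Glo luminescence, 10 min after addition. Cells: KB-V1 MDR subline, 72 h at 37 degrees C with compound. Analysis: corrected, normalized data fitted to concentration-effect curves.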
ELG1 repair inh – inhibitors of ELG1-dependent DNA repair in HEK293T cells; HEK293T ELG1-luciferase reporter, luminescence, 16 h; DNA damage induced by 5-fluorouridine; Potency, µM (series often up to 46.1 µM), without a hit: at the top dose activity change, negative = inhibition, most hits filed as inhibitors; 330,000 compounds, 2.3% hits; note: % is set by controls: 0 for no effect and ±100 for the full control effect; nearly all actives have a fitted effect of over 55% in size
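Reporter activity after DNA damage by 5-fluorouridine is monitored. Compound-treated cells incubate 16 hr at 37 °C, then ONE-Glo is added for 30 min before luminescence reading.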
MCF10A rereplic – DNA re-replication induction in MCF 10a cells. MCF 10A DNA re-replication, Hoechst nuclear intensity, 48 h. Potency, µM (doses to about 46.1 µM), for inactives: at the top dose activity, positive = re-replication, usual class: activators. 350,000 compounds, 2.9% hits. AID 624296; note: % of control where 0% means no effect; nearly all actives have a fitted effect of over 50% in size
* marks the source's active call; other numbers are inactive results; i = inactive; ? = inconclusive; / = no result shown. This is a sample that favours compounds with a hit; in the whole collection about 8.2% have one here. Calls come from the whole dose curve; as a rule, active = well fitted curve in the direction sought with a large enough effect; inconclusive = small, poorly fitted or top-dose-only effect, or another doubt; inactive = no such curve, though single readings can be large; an effect the other way counts as inactive or inconclusive. Potency is the fitted concentration of half-maximal effect.

SMILES	KB-3-1 tox	SW480 rerep	KB-V1 MDR tox	ELG1 repair inh	MCF10A rereplic
CC1=NN(c2ccc([N+](=O)[O-])cc2)C(=O)/C1=C\N(C)C	?	-8.4%	10.3µM*	?	-1.5%
COc1ccc(-n2nc3c(N4CCC(C(=O)NCCc5ccccc5C)CC4)nnc(C)c3c2C)cc1	i	?	i	?	9.2µM*
COc1ccccc1NC(=O)c1cc2c(CO)cnc(C)c2oc1=Nc1cc(OC)c(OC)c(OC)c1	i	-0.2%	i	1.0%	-0.1%
CCOc1ccc(S(=O)(=O)N2CCOCC2)cc1NS(=O)(=O)c1ccc(OC)c([N+](=O)[O-])c1	i	-7.1%	i	19.4%	-1.1%
CSc1ccc(N/N=C(/C#N)S(=O)(=O)C(C)(C)C)cc1	i	-2.4%	?	18.3µM*	-1.4%
Cc1ccc(NC(=O)Cn2c(=O)n(CCC(=O)NCc3ccccc3Cl)c(=O)c3ccccc32)c(C)c1	i	/	?	/	/
Cc1nc2nc(-c3ccccc3)cn2nc1C	i	?	20.6µM*	/	11.0%
Cc1c(C(=O)Nc2ccccc2N2CCN(C)CC2)oc2ccc(F)cc12	16.4µM*	?	?	20.2%	?
COc1ccc(-c2nnn3c2nc(NCCc2ccc(OC)c(OC)c2)c2ccccc23)cc1	i	/	i	/	/
COc1ccc(C)cc1NC(c1nnc(-c2ccccc2)o1)c1ccc(F)cc1Cl (centres undefined)	i	/	i	/	/
CCCc1nn(C)c(C(=O)Nc2cccc(CC)c2)c1Cl	i	-11.6%	18.4µM*	?	?
COCC(=O)N1CCC(Oc2ccc(C(=O)N(C)C3CCCCC3)cc2)CC1	i	-31.7%	i	-4.4%	23.5%
Cc1cnc2ccc(I)cc2c1/C=C/c1ccc(N(C)C)cc1	11.6µM*	/	?	/	/
COc1cc(OC)c(CN2CCC(Cc3ccccc3)CC2)cc1Br	?	19.2%	i	-24.6%	11.6µM*
CCOc1ccc(S(=O)(=O)N2CCCCC2)cc1NC(=O)Cc1ccsc1	i	-3.7%	11.6µM*	?	2.9%
Brc1ccc(-c2csc3[n+]2CCCCC3)cc1	?	-1.7%	?	?	16.4%
COc1ccc(-c2noc(N3CCC(C(=O)Nc4ccccc4Cl)CC3)n2)cc1	i	-8.6%	i	?	-3.9%
Cc1ccc(/C=C2/Sc3ccc(C(=O)NCCN4CCOCC4)cc3NC2=O)cc1	i	5.0%	i	18.1%	20.6µM*
COc1cc(C2NC(=O)NC(C)=C2C(=O)OCc2ccc(C)cc2)cc(OC)c1O (centres undefined)	i	15.7%	i	-20.3%	7.31µM*
CCCCOc1ccc(CNC(=O)c2ccc(NC(=O)N3CCCCc4ccccc43)cc2)cc1	i	/	i	/	/
Cc1ccccc1N1C(=O)CN(Cc2sccc2C)C1=S	?	?	3.26µM*	-6.7%	10.4%
C1CCN(Cc2nnnn2C2CCCC2)CC1	i	-3.9%	i	-2.5%	-10.2%
C[C@H]1CN([C@@H](C)CO)C(=O)c2cc(Br)cnc2O[C@H]1CN(C)C(=O)C1CCC1	i	/	i	/	/
COc1cc(-c2noc(-c3cccs3)n2)cc(OC)c1OC	i	-10.8%	i	23.1µM*	13.4%
O=C(CSc1nnnn1-c1ccccc1)N1CCc2ccccc2C1	i	-4.0%	14.6µM*	-5.0%	20.9%
SMILES	KB-3-1 tox	SW480 rerep	KB-V1 MDR tox	ELG1 repair inh	MCF10A rereplic
CCCc1ccc(S(=O)(=O)N2CCC(c3nnc(-c4cccc(C)c4)o3)CC2)cc1	?	/	i	/	/
Cc1c([N+](=O)[O-])cc(C(=O)Nc2ccc(Cc3ccncc3)cc2)cc1[N+](=O)[O-]	i	-4.5%	i	10.3µM*	1.2%
CCCc1nc2sc3c(c2c(=O)n1NC(=O)c1ccco1)CC(C)(C)OC3	i	13.9%	i	-0.1%	17.5%
COc1ccc(NS(=O)(=O)c2cc(NS(=O)(=O)c3cccs3)ccc2C)cc1	?	23.8%	i	-18.9%	?
O=C(CSc1nc(Nc2ccccc2)nc(N2CCOCC2)n1)Nc1ccc2c(c1)OCCO2	i	-2.6%	i	?	18.4µM*
C=CCC1Cc2c(Br)cccc2C(CC=C)N1 (centres undefined)	i	-23.5%	i	-8.0%	0.92µM*
COc1cccc(C(=O)Nc2cccc(OCc3cc(=O)n4cccc(C)c4n3)c2)c1	i	/	i	/	/
Cc1ccc(CN2CCSc3ccc(C(=O)NCCCN4CCOCC4)cc32)cc1	i	-3.4%	i	2.8%	?
N#Cc1c(C(F)(F)F)cc(-c2cccs2)nc1SCC(=O)Nc1ccccc1F	i	/	i	/	/
CC(=O)c1sc(-c2ccc(F)cc2)cc1NS(=O)(=O)c1ccc(C)cc1	i	-1.7%	?	18.3µM*	-4.7%
CC(NC(=O)C1=CC=CN2CCS(=O)(=O)N=C12)c1ccc(Cl)cc1Cl (centres undefined)	i	-1.7%	i	-3.4%	-1.0%
CCN(C(=O)COc1nc(C)cc(C)c1C#N)c1ccccc1	i	1.6%	?	-3.3%	?
Cc1cccc(N2CCN(C(=O)C3CCCCC3)CC2)c1C	i	0.9%	?	?	17.5%
COc1ccc2oc(-c3ccncc3)cc(=O)c2c1	?	-9.6%	3.66µM*	/	-42.3%
CCCS(=O)(=O)N1CC(=O)N(c2cc(C)cc(C)c2)C(C)(C(=O)NC2CCCCCC2)C1 (centres undefined)	i	/	i	/	/
Cc1cc(C)nc(-n2nc(C)cc2NC(=O)c2cccc(S(=O)(=O)N(C)C)c2)n1	i	-0.3%	i	-12.0%	-6.6%
C=C1C=C(C(F)F)n2ncc(C(=O)NCc3ccc(OC)cc3)c2N1	i	/	i	/	/
Cc1cccc(C(=O)NNC2=C(C(=O)C(F)(F)F)CCC2)c1O	?	?	i	20.6µM*	?
O=C(COc1ccc(Cl)cc1)OCC(=O)N1CCOCC1	i	8.2%	i	?	?
CCOC(=O)N1CCC(NC(=O)CCc2c(C)nc3c(c(C)nn3C(C)(C)C)c2C)CC1	?	8.1%	3.66µM*	?	4.0%
Cc1cccc(C)c1-n1nnnc1C(c1ccnc2ccccc12)N1CCN(c2ccccc2F)CC1 (centres undefined)	?	/	16.4µM*	/	/
CC(=O)c1ccccc1NC(=O)CSc1nc2ccccc2c(=O)n1CCCN1CCOCC1	i	3.0%	i	?	-0.2%
CN(Cc1cccc2cnccc12)C(=O)CCc1nnc(CCc2ccccc2)o1	i	1.8%	?	12.7%	21.5%
O=C(NC1CCCCC1)C1CCN(S(=O)(=O)N2CCCCCC2)CC1	i	1.5%	16.4µM*	13.3%	0.1%
CCc1ccc(N2C(=O)CN(Cc3cc(OC)c(OC)c(OC)c3)C2=S)cc1	i	-72.5%	7.31µM*	-23.4%	-15.0%
